# Reference: PubChem BioAssay (NCATS)
# Inconclusive results are not listed. A number with no mark means an inactive call. Calls of active or inactive are those of the source. Calls come from the whole dose curve; as a rule, active = well fitted cell-killing curve with a large enough effect; inconclusive = small, poorly fitted or top-dose-only effect, or effect the other way; inactive = no such curve, though single readings can be large or run the other way.
# Test: Quantitative High-Throughput drug screen in 47 multiple myeloma cell lines against the NCATS MIPE library collection: SKMM1_PLB cell viability assay (AID 1919863); note: nearly all actives have a fitted effect of over 35% in size; for viability: series mostly up to about 46 µM
# Conditions: SKMM1 myeloma viability, CellTiter-Glo ATP, 48 h; viability: hits give low values
# How it was run: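 Readout: median RLU from CellTiter-Glo after 5 min at room temperature. Preceding step was 48 h drug treatment of 500 cells/well at 37 °C, 5% CO2, with DMSO-only and media-only control wells.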
# Potency is the fitted concentration of half-maximal effect.
SMILES,Potency,viability [%]
CC1C(=O)OC2C(O)C34C5CC(C(C)(C)C)C36C(OC(=O)C6O)OC4(C(=O)O5)C12O (stereo not given),11.8 µM (active),
C[C@@H](NC(=O)c1ncnc(N)c1Cl)c1ncc(C(=O)Nc2cc(C(F)(F)F)c(Cl)cn2)s1,16.6 µM (active),
C[C@@H](O)[C@H]1C(=O)N2C(C(=O)OCOC(=O)C(C)(C)C)=C(SC3CN(C4=NCCS4)C3)[C@H](C)[C@H]12,,111
CN(C)CC[C@H](CSc1ccccc1)Nc1ccc(S(=O)(=O)NC(=O)c2ccc(N3CCN(Cc4ccccc4-c4ccc(Cl)cc4)CC3)cc2)cc1[N+](=O)[O-],18.7 µM (active),
C[C@@H]1C[C@H]2[C@@H]3CCC4=CC(=O)C=C[C@]4(C)[C@@]3(F)[C@@H](O)C[C@]2(C)[C@@]1(O)C(=O)CO,,118
O=c1[nH]c(=O)n([C@H]2C[C@@H](O)[C@@H](CO)O2)cc1I,,119
CON(C)C(=O)N1N=C(c2cc(F)ccc2F)S[C@]1(CCCN)c1ccccc1,,61.2
C[C@]12C=CC(=O)C=C1CC[C@@H]1[C@@H]2[C@@H](O)C[C@@]2(C)[C@@H]1CC[C@]2(O)C(=O)CO,1.48 µM (active),
Cc1cnc(-c2cc(N3CCN(C(=O)CCS(C)(=O)=O)CC3)ncc2Cl)c(C)c1,,114
CCC[C@H](Nc1nc(-c2ccc(NC(=O)NCC)c(OC)c2)ncc1C)c1cccnc1,0.003 µM (active),
CCN(CC)CCCCNc1nc2cc(Cl)c(Cl)cc2nc1-c1ccc(-c2cccs2)s1,16.6 µM (active),
CO[C@H]1/C=C\O[C@@]2(C)Oc3c(C)c(O)c4c(O)c(c(C=NN5CCN(C6CCCC6)CC5)c(O)c4c3C2=O)NC(=O)C(C)=CC=C[C@H](C)[C@H](O)[C@@H](C)[C@@H](O)[C@@H](C)[C@H](OC(C)=O)[C@H]1C,7.43 µM (active),
CC(=O)NCCC(=O)N[C@@H](CCC(N)=O)C(=O)N[C@@H](CO)C(=O)N[C@@H](CCC(N)=O)C(=O)N[C@@H](CCC(N)=O)C(=O)N[C@H](C(=O)N[C@@H](Cc1ccccc1)C(=O)N[C@]1(C)CCCCCCC=CCCC[C@@](C)(C(=O)N[C@@H](CCC(N)=O)C(=O)N[C@@H](CC(N)=O)C(N)=O)NC(=O)[C@H](CC(C)C)NC(=O)[C@H](CC(C)C)NC(=O)[C@@H](CCCNC(=N)N)NC(=O)[C@H](Cc2c[nH]c3ccccc23)NC(=O)[C@H](CC(C)C)NC(=O)[C@H](CC(N)=O)NC1=O)[C@H](C)O,16.6 µM (active),
CC1(C)[C@H]2CC[C@]3(C)[C@@H](C(=O)C=C4[C@@H]5C[C@@](C)(C(=O)O)CC[C@]5(C)CC[C@]43C)[C@@]2(C)CC[C@@H]1O,11.8 µM (active),
COc1cc(C=CC(=O)O)ccc1O,,124
Cc1ccccc1-n1c(Cn2nc(-c3cccc(O)c3)c3c(N)ncnc32)nc2cccc(C)c2c1=O,8.33 µM (active),
O=C(NCCCCN1CCOCC1)c1cc2ccccc2o1,,115
Cc1[nH]c(C=C2C(=O)Nc3ccc(S(=O)(=O)N(C)c4cccc(Cl)c4)cc32)c(C)c1C(=O)N1CCN(C)CC1,20.9 µM (active),
O=C(Nc1ccc(OC(F)(F)F)cc1)c1sccc1NCc1ccnc2ccccc12,18.7 µM (active),
COc1ccnc(CS(=O)c2nc3ccc(OC(F)F)cc3[nH]2)c1OC (stereo not given),,150
CN1c2ccccc2C(=O)N2CCc3c([nH]c4ccccc34)C21 (stereo not given),,100
O=C(NC[C@H](O)CO)c1ccncc1Nc1ccc(I)cc1F,8.33 µM (active),
CCOC(=O)N1CCN([N+]([O-])=NOc2cc(ON=[N+]([O-])N3CCN(C(=O)OCC)CC3)c([N+](=O)[O-])cc2[N+](=O)[O-])CC1,4.69 µM (active),
O=C(CO)N1CCC(c2[nH]nc(-c3ccc(Cl)cc3)c2-c2ccncn2)CC1,0.59 µM (active),
CC1(COc2ccc3c(c2)ncn3-c2ccc3cccc(N4CCC(N)CC4)c3n2)COC1,16.6 µM (active),
